# Laboratory results taken from PubChem BioAssay AID588852 (The Scripps Research Institute Molecular Screening Center, 2011).
# The campaign covered roughly 360,000 compounds. About 4,600 (1.3%) were called active.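 Rule for the calls: active = percent inhibition above its own plate's cutoff, namely the mean of that plate's compound wells plus 3 SD; inactive = the rest.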 Many of the other results were omitted from the sample, so actives are more common in it than they were.
# Target: Muscarinic acetylcholine receptor M1 (Homo sapiens) (UniProt P11229)
# Sequence (P11229 whole entry, looked up): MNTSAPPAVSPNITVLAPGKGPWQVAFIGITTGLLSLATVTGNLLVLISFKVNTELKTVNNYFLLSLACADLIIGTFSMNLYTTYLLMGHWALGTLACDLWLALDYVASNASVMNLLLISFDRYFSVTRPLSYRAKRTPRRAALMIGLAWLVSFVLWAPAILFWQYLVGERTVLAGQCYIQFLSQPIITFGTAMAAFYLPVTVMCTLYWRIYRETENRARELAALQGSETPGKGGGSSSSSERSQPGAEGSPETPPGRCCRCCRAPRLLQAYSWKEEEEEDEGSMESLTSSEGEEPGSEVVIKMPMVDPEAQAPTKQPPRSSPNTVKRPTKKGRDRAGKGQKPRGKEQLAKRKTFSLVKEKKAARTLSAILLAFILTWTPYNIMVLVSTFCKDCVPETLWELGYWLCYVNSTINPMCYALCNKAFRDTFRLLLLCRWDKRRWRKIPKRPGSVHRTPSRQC
# Test: CHRM1 blockers of acetylcholine calcium response – CHO-K1 cells, Fluo-8 calcium fluorescence, 1536-well, primary screen (AID 588852);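 note: peak over basal fluorescence ratio during 140 s after agonist addition; 0% = ACh EC80 plus DMSO and 100% = DMSO alone without agonist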
# Details: CHO-K1 hM1, Fluo-8 calcium fluorescence, ACh EC80 antagonist; at 3 µM; active compounds read high
row,Structure (SMILES),inhibition
1,CC(C)C[C@H]1CN([C@@H](Cc2ccccc2)CN2CCC[C@@H]2CN2C(=O)C(=O)NC[C@@H]2Cc2ccc(O)cc2)C(=O)C(=O)N1CCc1ccccc1,6.28% (inactive)
2,COc1ccc(NC(=O)C(CC(C)C)NC(=O)C2CCC(C)CC2)cc1 (stereo unspecified),0.68% (inactive)
3,O=C(NNS(=O)(=O)c1ccc(Cl)cc1)C1CCN(Cc2ccccc2)CC1,57.4% (active)
4,O=S(=O)(/C=C/c1ccccc1)N1CCNCC1,-8.17% (inactive)
5,N#CC1(NC(=O)COC(=O)CSc2ccc(F)cc2)CCCCC1,-5.4% (inactive)
6,CN(Cc1ccc(F)cc1)C(=O)COc1ccc2ccccc2c1,24.7% (active)
7,C[n+]1cccc(C(=O)O)c1,-30.2% (inactive)
8,O=C(Nc1ccc(F)cc1)C1CCN(C(=O)c2ccc([N+](=O)[O-])cc2)CC1,-0.31% (inactive)
9,CCN1CCN(CCCCOc2ccccc2F)CC1,-2.84% (inactive)
10,CCCCOc1ccc(C(C)(O)CCN2CCOCC2)cc1 (stereo unspecified),-7.98% (inactive)
11,N#C/C(=C/c1ccc(N2CCOCC2)o1)C(=O)N1CCOCC1,-3.41% (inactive)
12,COc1cccc(CN(C)C(=O)CC[C@H]2O[C@@H](n3cnc4c(NC(=O)c5ccccc5)ncnc43)[C@H](O)[C@@H]2O)c1,-19.1% (inactive)
13,CC1CCC2CCCCC2N1C(=O)c1cc([N+](=O)[O-])cc([N+](=O)[O-])c1 (stereo unspecified),-3.75% (inactive)
14,COc1cc(/C=C/C(=O)N2c3ccccc3Sc3ccc(C(F)(F)F)cc32)cc(OC)c1OC,-6.22% (inactive)
15,CCn1ccnc1CN(C)C(=O)c1ccc2nc(Cc3ccc(OC)cc3)oc2c1,56.1% (active)
16,CCCC(=O)N1CCC1(C)C(=O)NCc1ccc(SC)cc1 (stereo unspecified),-8.63% (inactive)
17,Fc1ccc2[nH]c3c(N4CCSCC4)ncnc3c2c1,41.1% (active)
18,CC(=O)Nc1ccc(Nc2ncnc3c2nnn3Cc2ccccc2Cl)cc1,-1.5% (inactive)
19,Cn1cccc1C(=O)NNC(=O)COc1ccc(Br)cc1,-13% (inactive)
20,Cn1c2ccccc2c2c(C(=O)N3CCN(c4ccc(F)cc4)CC3)cn(C3CCCC3)c(=O)c21,29.7% (active)
21,CC(C)(C)Cc1c(C2CCCCC2)nc2ccc(Br)cn12,-23.6% (inactive)
22,CCc1ccc(NC(=O)CN2C(=O)COc3ccc(S(=O)(=O)N4CCCC4)cc32)cc1,-15.9% (inactive)
23,Cc1cc2c(cc1C)N(C(=O)CN1C(=O)c3ccccc3C1=O)C(C)(C)c1ssc(=S)c1-2,9.39% (inactive)
24,C[C@@H](CN1CCC[C@H]1CN1C(N)=NC[C@@H]1Cc1ccccc1)N1C[C@@H](Cc2ccccc2)N(CCCC2CCCC2)C1=N,93.1% (active)
25,O=C(CSc1nc2nccnc2c(=O)n1Cc1cccs1)Nc1ccccc1F,9.12% (inactive)
26,Cc1csc2nc(COC(=O)c3cccc(N(C)C)c3)cc(=O)n12,6.38% (inactive)
